# Counter-ions that a name gives are not always drawn. ± gives the standard deviation of the averaged measurements.
# System: Escherichia coli ATCC BAA-2469
# Assay: percent growth inhibition of drug alone vs DMSO control; higher = more growth inhibition
# Settings: antibiotic (0.125x MIC): none (0.1% DMSO); 7 µM
# Protocol: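 Prestwick drugs tested at 20 uM and 7 uM with an antibiotic at 0.125x MIC (16 mg/L when MIC >128 mg/L) against E. coli ATCC BAA-2469 (NDM-1) in CAMHB, 384-well plates, duplicate runs. Percent growth inhibition was computed from OD600 (24 h minus 0 h) relative to DMSO wells. Drug + DMSO-only wells are also given. […]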
row,Structure (SMILES),percent growth inhibition of drug alone [%]
1,C#C[C@]1(OC(C)=O)CC[C@H]2[C@@H]3CCC4=C[C@@H](OC(C)=O)CC[C@@H]4[C@H]3CC[C@@]21C [Ethynodiol diacetate],-1.57 ± 7.4
2,CCCCNc1c(C(=O)OCC)c(C)nc2c1cnn2CC [Tracazolate hydrochloride],3.29 ± 0.5
3,NC(=O)N/N=C/c1ccc([N+](=O)[O-])o1 [Nitrofural],5.6 ± 7.3
4,Oc1c(Cl)cc(Cl)c2cccnc12 [Chloroxine],13.1 ± 9.1
5,Oc1c(I)cc(Cl)c2cccnc12 [Clioquinol],11.8 ± 2.5
6,COc1cc(C(=O)NCc2ccc(OCCN(C)C)cc2)cc(OC)c1OC [Trimethobenzamide hydrochloride],2.6 ± 2.7
7,CC1CS(=O)(=O)CCN1/N=C/c1ccc([N+](=O)[O-])o1 (stereo not drawn) [Nifurtimox],1.01 ± 1.2
8,Clc1cccc(Cl)c1NC1=NCCN1 [Clonidine hydrochloride],0.913 ± 1.3
9,Nc1nnc(-c2cccc(Cl)c2Cl)c(N)n1 [Lamotrigine],2.35 ± 0.19
10,O=C1NCCN1c1ncc([N+](=O)[O-])s1 [Niridazole],19.9 ± 7.6
11,Oc1c(Cl)cc(Cl)c(Cl)c1Cc1c(O)c(Cl)cc(Cl)c1Cl [Hexachlorophene],9.96 ± 8.8

# Same assay, conditions: antibiotic (0.125x MIC): none (0.1% DMSO); 20 µM
row,Structure (SMILES),percent growth inhibition of drug alone [%]
1,C#C[C@]1(OC(C)=O)CC[C@H]2[C@@H]3CCC4=C[C@@H](OC(C)=O)CC[C@@H]4[C@H]3CC[C@@]21C [Ethynodiol diacetate],-0.574 ± 3.8
2,CCCCNc1c(C(=O)OCC)c(C)nc2c1cnn2CC [Tracazolate hydrochloride],-0.173 ± 5.2
3,NC(=O)N/N=C/c1ccc([N+](=O)[O-])o1 [Nitrofural],32.1 ± 18
4,Oc1c(Cl)cc(Cl)c2cccnc12 [Chloroxine],102 ± 8
5,CO[C@H]1/C=C/O[C@@]2(C)Oc3c(C)c(O)c4c(O)c(c(/C=N/N5CCN(C6CCCC6)CC5)c(O)c4c3C2=O)NC(=O)/C(C)=C\C=C\[C@H](C)[C@H](O)[C@@H](C)[C@@H](O)[C@@H](C)[C@H](OC(C)=O)[C@@H]1C [Rifapentine],112 ± 10
6,COc1cc(C(=O)NCc2ccc(OCCN(C)C)cc2)cc(OC)c1OC [Trimethobenzamide hydrochloride],-0.217 ± 4.2
7,CC1CS(=O)(=O)CCN1/N=C/c1ccc([N+](=O)[O-])o1 (stereo not drawn) [Nifurtimox],1.15 ± 4.3
8,Clc1cccc(Cl)c1NC1=NCCN1 [Clonidine hydrochloride],3.75 ± 2.2
9,Nc1nnc(-c2cccc(Cl)c2Cl)c(N)n1 [Lamotrigine],1.91 ± 1.2
10,CN(C)c1ccc(O)c2c1C[C@H]1C[C@H]3[C@H](N(C)C)C(O)=C(C(N)=O)C(=O)[C@@]3(O)C(O)=C1C2=O [Minocycline hydrochloride],110 ± 14
11,CO[C@H]1/C=C/O[C@@]2(C)Oc3c(C)c(O)c4c(O)c(c5c(nc6cc(C)ccn65)c4c3C2=O)NC(=O)/C(C)=C\C=C\[C@H](C)[C@H](O)[C@@H](C)[C@@H](O)[C@@H](C)[C@H](OC(C)=O)[C@@H]1C [Rifaximin],102 ± 7.8
12,Nc1ncn(C2OC(CO)C(O)C2O)c(=O)n1 (stereo not drawn) [Azacytidine-5],111 ± 10

# From the supplement of paper PMC6658780
